gsp agonist = activates gsp, the McCune-Albright syndrome mutation; gsp mutant cells, cAMP HTRF, 30 min; Potency, µM (series often up to 76.9 µM), for inactives: at the top dose activation (cAMP increase), hits mostly activators; hit rate 0.13% among 340,000; AID 624287; active means well fitted activation curve with a large enough effect; inconclusive means small, poorly fitted or top-dose-only effect, or another doubt; inactive means no such curve, though single readings can be large or run the other way; cell line not stated here;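 further: phosphodiesterase inhibitor Ro 20-1724 added with compounds to block cAMP breakdown; potency means the concentration at half of the fitted maximal effect; nearly all actives have a fitted effect of over 60% in size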
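Cells in DMEM/10% FBS with G418 were pretreated with compounds in DMSO plus […] (300 uM stock) for 30 min at 37C. cAMP was measured by HTRF (cAMP-d2 plus anti-cAMP antibody-K) after 30 min at room temperature.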
ClpP mod = qHTS Assay for Activators of ClpP | ATP-dependent Clp protease proteolytic subunit (Bacillus subtilis (strain 168)), P80244 | purified B. subtilis ClpP, FRET peptide cleavage, 20 min | Potency, µM (top dose mostly 57.5 µM), for inactives: at the top dose activity change, negative = active | hit rate 1.9% among 340,000 | AID 651965, 2013; active means well fitted falling curve with a large enough effect; inconclusive means small, poorly fitted or top-dose-only effect; inactive means no such curve, though single readings can be large or run the other way; further: potency means the concentration at half of the fitted maximal effect; the source files actives as falling curves though it sought activators and does not explain the sign; nearly all actives have a fitted effect of over 65% in size
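FRET quenching reversal measured ClpP activation: 10 microg/mL B. subtilis ClpP at pH 8 with the FRET-FV decapeptide, read at 430 nm after 320 nm excitation. The 20-min minus 0-min signal was scaled between DMSO/no-enzyme wells and ADEP (5.8 microM final).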
RXFP1 agonist = activates the human relaxin receptor RXFP1 | Potency, µM (top dose mostly 57.5 µM), for the others: at the top dose activation, usual class: activators | HEK293T-RXFP1 cAMP TR-FRET, 30 min; response scale: percent of porcine relaxin response, buffer zero | hit rate 0.3% among 370,000 | AID 2676; active means well fitted activation curve with a large enough effect; inconclusive means small, poorly fitted or top-dose-only effect; further: potency means the concentration at half of the fitted maximal effect; on the % scale 0 is the no-effect control and ±100 the full control effect; nearly all actives have a fitted effect of over 60% in size
Target sequence (Q9HBX9 whole entry, looked up): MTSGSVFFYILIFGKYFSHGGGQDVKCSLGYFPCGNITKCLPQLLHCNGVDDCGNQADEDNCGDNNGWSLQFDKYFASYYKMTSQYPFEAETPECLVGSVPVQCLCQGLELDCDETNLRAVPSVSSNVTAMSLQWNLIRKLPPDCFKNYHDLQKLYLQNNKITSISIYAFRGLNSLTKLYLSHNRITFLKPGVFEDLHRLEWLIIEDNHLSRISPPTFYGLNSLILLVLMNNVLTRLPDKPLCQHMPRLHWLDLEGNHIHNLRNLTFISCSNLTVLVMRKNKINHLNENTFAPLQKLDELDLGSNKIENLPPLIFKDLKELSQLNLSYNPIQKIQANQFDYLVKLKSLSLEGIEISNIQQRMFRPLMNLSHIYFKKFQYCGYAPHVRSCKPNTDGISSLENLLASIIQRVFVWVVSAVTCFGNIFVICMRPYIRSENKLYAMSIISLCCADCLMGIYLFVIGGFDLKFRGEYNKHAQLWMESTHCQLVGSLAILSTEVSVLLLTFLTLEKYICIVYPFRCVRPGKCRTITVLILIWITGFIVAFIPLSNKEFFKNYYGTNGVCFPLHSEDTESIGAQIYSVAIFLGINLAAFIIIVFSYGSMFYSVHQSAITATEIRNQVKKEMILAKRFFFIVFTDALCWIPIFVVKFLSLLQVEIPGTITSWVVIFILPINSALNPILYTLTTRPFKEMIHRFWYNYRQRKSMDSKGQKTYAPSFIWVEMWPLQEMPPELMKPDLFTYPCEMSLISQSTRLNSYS
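cAMP rise read by TR-FRET after 30 min, 37C compound exposure (up to 58 uM) in RXFP1-transfected HEK293 cells with Ro 20174 present. EC50 from Hill-equation fits, with 29 nM porcine relaxin as 100% and buffer as basal.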
pAkt inh = inhibitors of Akt phosphorylation. Neuro2A IGF-stimulated pAkt S473 HTRF, 20 min; hits give low values. activity change, % for hits at 50 µM. hit rate 0.32% among 360,000. AID 651550; in the data active means activity change below about -80%; inconclusive means mostly about -51% to -80%; further: on the % scale 0 is the no-effect control and ±100 the full control effect
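Neuro2A cells in DMEM with 0.5% FBS, overnight at 37 deg C, given compound at single 50 µM final, then IGF (6 nM final) for 20 min at 37 deg C. Lysed; phospho-Akt Ser473 by HTRF after 24 h, 665/615 ratio.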
RXFP1 antag = RXFP1 (human) relaxin receptor antagonism; Q9HBX9; HEK293-RXFP1, relaxin-stimulated cAMP HTRF, 30 min; hits give low values; activity change, negative = inhibition, % at 57.5 µM; hit rate 0.59% among 350,000; AID 1259400;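 active means activity change of -60% or lower, but not beyond a set lower limit; inconclusive means change between -60% and -40%, or beyond the set limit; inactive means change above -40%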; further: on the % scale 0 is the no-effect control and ±100 the full control effect
gsp antagonist = antagonists of gsp mutant (McCune-Albright syndrome); gsp-mutant cells, cAMP HTRF, 30 min; Potency, µM (top dose mostly 76.9 µM), inactives show at the top dose activity change, negative = inhibition, most hits filed as inhibitors; hit rate 0.4% among 340,000; calls by dose curve; cell line not stated here;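 further: intracellular cAMP measured with PDE inhibitor Ro 20-1724 present during compound exposure; potency means the concentration at half of the fitted maximal effect; on the % scale 0 is the no-effect control and ±100 the full control effect; nearly all actives have a fitted effect of over 65% in size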
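Cells in G418 medium, seeded 16-24 h, 37C; buffer exchange to DPBS + 1 mM CaCl2, 0.5 mM MgCl2, 0.05% BSA; cpds in DMSO + […] (300 uM stock), 30 min 37C; HTRF cAMP detection.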
* = called active by the depositor; i = inactive; u = inconclusive; x = no result shown; [ ] = dose if it differs, or a comment. Sampled rows, rich in hits. Any-hit rate of the full collection: about 2.7%.

SMILES	gsp agonist	ClpP mod	RXFP1 agonist	pAkt inh	RXFP1 antag	gsp antagonist
Cc1ccc(-c2nnc(SC(C)C(=O)NCc3ccco3)n2C)cc1 (stereo not given)	x	0%	x	x	x	x
Fc1ccccc1-c1nc(N2CCCCC2)c2ccccc2n1	-9%	-10%	0%	i	-35	-13%
Cc1ccc(NC(=O)CSc2ncnc3ccccc23)cc1S(=O)(=O)N1CCCCC1	-13%[15.4 µM]	1%	4%	i	1	u
Cc1cccc(N(C)C(=O)CCNS(=O)(=O)c2ccc3c(c2)CCN3C(=O)C2CC2)c1	x	2%	2%	x	x	x
O=C(O)c1ccccc1NCc1ccncc1	-2%	14µM*	2%	i	-19	8%
NC(=S)NN=Cc1nccc2ccccc12	6%	x	x	i	-76*	-4%
COc1ccc(CNC(=O)CCSc2nc(-c3ccc4c(c3)OCO4)cc(C(F)(F)F)n2)cc1	8%	7.9µM*	-1%	i	-1	15%
CN(C)c1ccnc(-n2cccc2/C=N/OCc2ccccc2)c1C#N	-10%	14µM*	0%	i	-6	7%
CCNc1nc(N2CCOCC2)nc(N(c2ccccc2)c2ccccc2)n1	-16%	0%	-1%	-110%*	2	-15%
O=C(O)C1CCCN1C(=O)C1CCN(S(=O)(=O)c2cccc(C(F)(F)F)c2)CC1 (stereo not given)	5%[15.4 µM]	-1%	1%	i	-4	6%
COc1ccccc1NC(=O)N1CCN(c2ccnc3cc(Cl)ccc23)CC1	-3%[15.4 µM]	-1%	-2%	i	-36	35µM*
CCc1nnc(NC(=O)CCC(=O)N2CCN(c3ccccn3)CC2)s1	-28%	18µM*	2%	i	3	3%
COc1ccc(CCNC(=O)c2c[nH]c3ccc(F)cc3c2=O)cc1OC	0%	2%	1%	i	-7	-6%
COc1cc(N)c(N)cc1OC	x	-12%	x	x	x	x
CC1(C)C=C(c2ccc(C=O)s2)CC(C)(C)N1C=O	-9%	22µM*	1%	i	22	-1%
CC(=O)N1N=C(c2ccc(Br)cc2)OC1(C)CC(=O)Nc1ccccc1 (stereo not given)	u	25µM*	-1%	i	1	-8%
CCCNS(=O)(=O)c1ccc(OCC(=O)Nc2ccccc2F)cc1	-1%	1%	0%	-102%*	-4	-10%
CC1CC2(CCCCC2)Nc2c1ccc1ccccc21 (stereo not given)	11%	18µM*	2%	i	-8	-8%
Cc1ccc2[nH]c(=O)c(CN(CCO)C(=O)NCc3ccccc3)cc2c1	-1%	-21%	2%	i	x	5%
CSc1ccccc1OCc1cc(C(=O)NCCN2CCCC(O)C2)no1 (stereo not given)	6%[15.4 µM]	28µM*	-2%	i	-3	10%
O=S(=O)(Nc1ccc2c3c(cccc13)CC2)c1ccc(F)cc1	-3%	-1%	-3%	i	-2	-15%
Cc1nnc(N2CCN(c3cccc(Cl)c3)CC2)c2c1nnn2Cc1ccc(F)cc1	x	u	5%	x	-13	x
CCOC(=O)c1cc(-c2ccc(OC(F)F)cc2)nc2c1c(=O)[nH]c(=O)n2C	-37%	3.5µM*	-1%	i	x	-3%
CCCCCN(C(=O)CCC(=O)OCc1cccc(C)c1)c1c(N)n(CCCC)c(=O)[nH]c1=O	u	2%	1%	i	-26	-2%
COC(=O)c1cc2nc(-c3ccc(OC)c(OC)c3)cc(C(F)(F)F)n2n1	19%	3.2µM*	1%	i	-5	-5%
SMILES	gsp agonist	ClpP mod	RXFP1 agonist	pAkt inh	RXFP1 antag	gsp antagonist
O=C(NCCc1nc2ccccc2n1CCCOc1ccc2ccccc2c1)C1CCCCC1	x	-28%	x	x	x	x
CC1OC23CCCCC2C(C#N)(C(=N)O3)C1(C#N)C#N (stereo not given)	-11%	51%	3%	i	12	17%
CCN(CC(=O)NC1CCS(=O)(=O)C1)c1ccc([N+](=O)[O-])cc1C#N (stereo not given)	-22%	-4%	0%	i	0	10%
CCN(CC)c1ccc2cc(-c3nnc(-c4ccncc4)o3)c(=O)oc2c1	-1%	u	0%	i	4	-27%
CC(CCc1ccccc1)NC(=O)COC(=O)c1ccccc1Br (stereo not given)	0%	0%	2%	i	0	-10%
CCOC(=O)c1c(NC(=O)Cn2nnc(-c3ccc(Cl)cc3)n2)sc(C)c1C	-17%	25µM*	1%	i	4	-2%
Cc1ccc(-n2c(-c3ccco3)nc3c(cnn3-c3ccccc3Cl)c2=O)cc1	x	60%	30%	x	x	x
CCc1nn(CC(=O)NCc2cccc(OC)c2OC)c(=O)c2cc3occc3n12	x	-3%	0%	x	-1	x
CCOc1ccc(NCc2cc3cc(OC)ccc3[nH]c2=O)cc1	-7%	0%	2%	i	-5	-6%
Cc1ccc2c(CC(=O)Nc3c(C(=O)Nc4cccc(Cl)c4)oc4ccccc34)coc2c1C	x	u	2%	x	-12	x
COc1ccccc1-c1cc(-c2ccccc2)nc(SC(C(N)=O)c2ccccc2)c1C#N (stereo not given)	u	-25%	8%	-91%*	-5	10%
Cc1cc(C(=O)O)cc(S(=O)(=O)Nc2c(C)nn(C)c2C)c1C	-13%[15.4 µM]	0%	x	i	-24	4%
CC1(C)Cc2ccccc2-c2nnc(SCC(=O)N3CCN(c4ccccc4)CC3)n21	19%	-4%	5%	x	0	35µM*
CCc1ccc2[nH]c(=O)c(CN(CCN(C)C)C(=O)Nc3ccccc3OC)cc2c1	27%	28µM*	0%	x	-1	-5%
O=C(CSc1ncn[nH]1)N1N=C2/C(=C/c3ccccc3)CCCC2C1c1ccccc1 (stereo not given)	u	u	0%	i	-15	35µM*
O=C(O)c1ccccc1C(=O)c1ccc(N2CCOCC2)c([N+](=O)[O-])c1	5%	x	0%	i	-69*	1%
CCOC(=O)c1c(-c2cccs2)csc1N	6%[15.4 µM]	x	7%	i	-11	0%
COC(=O)c1c(NC(=O)c2cc3nc(-c4ccc(Br)cc4)cc(C(F)(F)F)n3n2)sc2c1CCCC2	x	u	-1%	x	-22	x
CNC[C@H](O)[C@@H](O)[C@H](O)[C@H](O)CO	x	x	x	x	-3	x

Screens (PubChem)
